Inconclusive results are not listed. The source made the active and inactive calls. Calls come from the whole dose curve.
Tests used:
[1] = Primary qHTS for inhibitors of SARS-S pseudo-typed particle cell entry (AID 1479145); note: nearly all actives have a fitted effect of over 45% in size
[2] = Primary qHTS for Huh7 cytotoxicity: counterscreen for inhibitors of MERS-S pseudotyped particle cell entry (AID 1479147)
[3] = Primary qHTS for inhibitors of MERS-S pseudo-typed particle cell entry (AID 1479149); note: nearly all actives have a fitted effect of over 60% in size
[4] = Primary qHTS for Vero E6 cytotoxicity: counterscreen for inhibitors of SARS-S pseudo-typed particle cell entry (AID 1479150)
% is set by controls: 0 for no effect and ±100 for the full control effect.

N[C@@H](CCC(=O)N[C@@H](CS)C(=O)NCC(=O)O)C(=O)O
inactive: Potency [1] | Potency [2] | Potency [3] | Potency [4]

C[C@@H]1[C@H](O)[C@@H](C)/C=C/C=C\C=C\C=C\C=C\C=C\C=C\[C@H](O[C@@H]2O[C@H](C)[C@@H](O)[C@H](N)[C@@H]2O)C[C@@H]2O[C@](O)(C[C@@H](O)C[C@@H](O)[C@H](O)CC[C@@H](O)C[C@@H](O)CC(=O)O[C@H]1C)C[C@H](O)[C@H]2C(=O)O (stereo in doubt)
inactive: Potency [1] | Potency [2] | Potency [3] | Potency [4]

NC(=O)NC1NC(=O)NC1=O (stereo unspecified)
inactive: Potency [1] | Potency [2] | Potency [3] | Potency [4]

COc1ccc2cccc(CCNC(C)=O)c2c1
inactive: Potency [1] | Potency [2] | Potency [3] | Potency [4]

O=C(O)[C@H](O)c1ccccc1
inactive: Potency [1] | Potency [2] | Potency [3] | Potency [4]

Cn1nnc2c(C(N)=O)ncn2c1=O
inactive: Potency [1] | Potency [2] | Potency [3] | Potency [4]

COc1cc(C(=O)NC2CCCNC2)cc(OC)c1OC (stereo unspecified)
inactive: Potency [1] | Potency [2] | Potency [3] | Potency [4]

CC(O)(P(=O)(O)O)P(=O)(O)O
inactive: Potency [1] | Potency [2] | Potency [3] | Potency [4]

Cc1c[nH]c2ccccc12
inactive: Potency [1] | Potency [2] | Potency [3] | Potency [4]

Cc1cccc(C)c1NC(=O)c1cc(S(N)(=O)=O)c(Cl)cc1O
inactive: Potency [1] | Potency [2] | Potency [3] | Potency [4]

COc1cc2c(Nc3ccc(Br)cc3F)ncnc2cc1OCC1CCN(C)CC1
inactive: Potency [1] | Potency [2] | Potency [3] | Potency [4]

Cc1c(Nc2ncccc2C(=O)O)cccc1C(F)(F)F
inactive: Potency [1] | Potency [2] | Potency [3] | Potency [4]

C[N+](C)(C)CCOC(N)=O
inactive: Potency [1] | Potency [2] | Potency [3] | Potency [4]

C[C@H](CS)C(=O)N1CCC[C@H]1C(=O)O
inactive: Potency [1] | Potency [2] | Potency [3] | Potency [4]

CC(C)(C(=O)c1cccnc1)c1cccnc1
inactive: Potency [1] | Potency [2] | Potency [3] | Potency [4]

CCCc1nc(C(C)(C)O)c(C(=O)OCc2oc(=O)oc2C)n1Cc1ccc(-c2ccccc2-c2nn[nH]n2)cc1
inactive: Potency [1] | Potency [2] | Potency [3] | Potency [4]

Cc1onc(-c2ccccc2)c1-c1ccc(S(N)(=O)=O)cc1
inactive: Potency [1] | Potency [2] | Potency [3] | Potency [4]

CCc1cccc(CC)c1NC(=O)CN(CC(=O)O)CC(=O)O
inactive: Potency [1] | Potency [2] | Potency [3] | Potency [4]

CCN1CCN(C(=O)N[C@@H](C(=O)N[C@@H]2C(=O)N3[C@@H]2SC(C)(C)[C@H]3C(=O)O)c2ccccc2)C(=O)C1=O
inactive: Potency [1] | Potency [2] | Potency [3] | Potency [4]

COC(=O)N/N=C/c1c[n+]([O-])c2ccccc2[n+]1[O-]
inactive: Potency [1] | Potency [2] | Potency [3] | Potency [4]

Cc1oc(=O)oc1COC(=O)[C@@H]1N2C(=O)[C@@H](NC(=O)[C@H](N)c3ccccc3)[C@H]2SC1(C)C
inactive: Potency [1] | Potency [2] | Potency [3] | Potency [4]

Cc1ccc(C(C)C)c(O)c1
inactive: Potency [1] | Potency [2] | Potency [3] | Potency [4]

COc1ccc2[nH]cc(CCNC(C)=O)c2c1
inactive: Potency [1] | Potency [2] | Potency [3] | Potency [4]

C[C@@H](O)[C@H]1C(=O)N2C(C(=O)O)=C(SCCN=CN)C[C@H]12
inactive: Potency [1] | Potency [2] | Potency [3] | Potency [4]

CC(C)(O/N=C(\C(=O)N[C@@H]1C(=O)N2C(C(=O)[O-])=C(C[n+]3ccccc3)CS[C@H]12)c1csc(N)n1)C(=O)O
inactive: Potency [1] | Potency [2] | Potency [3] | Potency [4]

O=C(O)CCC(=O)O
inactive: Potency [1] | Potency [2] | Potency [3] | Potency [4]

CCCCCC=CCC=CCCCCCCCC(=O)OCC
inactive: Potency [1] | Potency [2] | Potency [3] | Potency [4]

CS(=O)(=O)c1ccc([C@@H](O)[C@@H](CF)NC(=O)C(Cl)Cl)cc1
inactive: Potency [1] | Potency [2] | Potency [3] | Potency [4]

COCC(=O)Nc1c(I)c(C(=O)NCC(O)CO)c(I)c(C(=O)N(C)CC(O)CO)c1I (stereo unspecified)
inactive: Potency [1] | Potency [2] | Potency [3] | Potency [4]

NC[C@H]1O[C@H](O[C@H]2[C@H](O[C@@H]3O[C@H](CO)[C@@H](O)[C@H]3O)C(O)[C@H](N)C[C@@H]2N)[C@H](N)[C@@H](O)[C@@H]1O (stereo partly specified)
inactive: outcome [1] inactive [at 11.4 µM] | outcome [2] inactive [at 11.4 µM] | outcome [3] inactive [at 11.4 µM] | activity change, negative = cytotoxicity [4] 0.563% [at 11.4 µM]

CN[C@@H]1CCc2[nH]c3ccc(C(N)=O)cc3c2C1
inactive: Potency [1] | Potency [2] | Potency [3] | Potency [4]

CC1(C)O[C@H]2CC(=O)OC[C@]23[C@H]2CC[C@@]4(C)[C@H](c5ccoc5)OC(=O)[C@H]5O[C@]54[C@]2(C)C(=O)C[C@@H]13
inactive: Potency [1] | Potency [2] | Potency [3] | Potency [4]

C/C(=C(\CCO)SS/C(CCO)=C(\C)N(C=O)Cc1cnc(C)nc1N)N(C=O)Cc1cnc(C)nc1N
inactive: Potency [1] | Potency [2] | Potency [3] | Potency [4]

CN1C(C(=O)Nc2ccccn2)=C(O)c2ccccc2S1(=O)=O
inactive: Potency [1] | Potency [2] | Potency [3] | Potency [4]

CC1(C)O[C@@H]2C[C@H]3[C@@H]4CCC5=CC(=O)C=C[C@]5(C)[C@@H]4[C@@H](O)C[C@]3(C)[C@]2(C(=O)CO)O1
inactive: Potency [1] | Potency [2] | Potency [3] | Potency [4]

O=C(O)CNC(=O)c1ccccc1
inactive: Potency [1] | Potency [2] | Potency [3] | Potency [4]

CCCCCCCCCCCCSCCOCCO
inactive: Potency [1] | Potency [2] | Potency [3] | Potency [4]

O=C(O)c1ccccc1S
inactive: Potency [1] | Potency [2] | Potency [3] | Potency [4]

CN1CCC[C@@H]1c1cccnc1
inactive: Potency [1] | Potency [2] | Potency [3] | Potency [4]

COc1cccc(OC)c1C(=O)N[C@@H]1C(=O)N2[C@@H]1SC(C)(C)[C@@H]2C(=O)O
inactive: Potency [1] | Potency [2] | Potency [3] | Potency [4]

O=C1CC[C@H](C(=O)N2CCCCC2)N1
inactive: Potency [1] | Potency [2] | Potency [3] | Potency [4]

CC(C)(Oc1ccc(C2CC2(Cl)Cl)cc1)C(=O)O (stereo unspecified)
inactive: Potency [1] | Potency [2] | Potency [3] | Potency [4]

N#Cc1ccc(C(c2ccc(C#N)cc2)n2cncn2)cc1
inactive: Potency [1] | Potency [2] | Potency [3] | Potency [4]

Nc1nc2ccc(OC(F)(F)F)cc2s1
inactive: Potency [1] | Potency [2] | Potency [3] | Potency [4]

CC1(C)O[C@@H]2C[C@H]3[C@@H]4CCC5=CC(=O)C=C[C@]5(C)[C@@]4(F)[C@@H](O)C[C@]3(C)[C@]2(C(=O)CO)O1
inactive: Potency [1] | Potency [2] | Potency [3] | Potency [4]

NS(=O)(=O)c1cc(C2(O)NC(=O)c3ccccc32)ccc1Cl (stereo unspecified)
inactive: Potency [1] | Potency [2] | Potency [3] | Potency [4]

CC(=O)SCC(CC(=O)c1ccc(C)cc1)C(=O)O (stereo unspecified)
inactive: Potency [1] | Potency [2] | Potency [3] | Potency [4]

CC(CSC(=O)c1ccccc1)C(=O)N1C[C@@H](Sc2ccccc2)C[C@H]1C(=O)O (stereo partly specified)
inactive: Potency [1] | Potency [2] | Potency [3] | Potency [4]

CCOc1cc(OCC)c(C(=O)CCC(=O)O)cc1OCC
inactive: Potency [1] | Potency [2] | Potency [3] | Potency [4]

Cc1cc2c(cc1CC(=O)c1sccc1S(=O)(=O)Nc1onc(C)c1Cl)OCO2
inactive: Potency [1] | Potency [2] | Potency [3] | Potency [4]

CC(C)COC(=O)c1ccc(N)cc1
inactive: Potency [1] | Potency [2] | Potency [3] | Potency [4]

Cc1cccc(C)c1OCC(=O)N[C@@H](Cc1ccccc1)[C@@H](O)C[C@H](Cc1ccccc1)NC(=O)[C@H](C(C)C)N1CCCNC1=O
inactive: Potency [1] | Potency [2] | Potency [3] | Potency [4]

COc1cc(NS(=O)(=O)c2ccc(N)cc2)nc(C)n1
inactive: Potency [1] | Potency [2] | Potency [3] | Potency [4]

O=C(O)Cc1cccc2ccccc12
inactive: Potency [1] | Potency [2] | Potency [3] | Potency [4]

O=c1[nH]c(=O)n([C@H]2C[C@H](O)[C@@H](CO)O2)cc1I
inactive: Potency [1] | Potency [2] | Potency [3] | Potency [4]

CCCC(=O)O[C@]1(C(=O)CO)CC[C@H]2[C@@H]3CCC4=CC(=O)CC[C@]4(C)[C@H]3[C@@H](O)C[C@@]21C
inactive: Potency [1] | Potency [2] | Potency [3] | Potency [4]

Cc1cc(NS(=O)(=O)c2ccc(N)cc2)no1
inactive: Potency [1] | Potency [2] | Potency [3] | Potency [4]

CN/C(=C\[N+](=O)[O-])NCCSCc1csc(CN(C)C)n1
inactive: Potency [1] | Potency [2] | Potency [3] | Potency [4]

CC(CC(C#N)(c1ccccc1)C(C)C)N(C)C (stereo unspecified)
inactive: Potency [1] | Potency [2] | Potency [3] | Potency [4]

CC(=O)Nc1ccccc1
inactive: Potency [1] | Potency [2] | Potency [3] | Potency [4]

CCCCC(=O)OCC(=O)[C@H]1[C@H](C)C[C@H]2[C@@H]3C[C@H](F)C4=CC(=O)C=C[C@]4(C)[C@@]3(F)[C@@H](O)C[C@@]21C
inactive: Potency [1] | Potency [2] | Potency [3] | Potency [4]

CC(=O)Nc1c(I)c(NC(C)=O)c(I)c(C(=O)O)c1I
inactive: Potency [1] | Potency [2] | Potency [3] | Potency [4]

C[C@]12C=CC(=O)C=C1[C@@H](F)C[C@@H]1[C@@H]2[C@@H](O)C[C@@]2(C)[C@H]1CC[C@]2(O)C(=O)CO
inactive: Potency [1] | Potency [2] | Potency [3] | Potency [4]

CCCCC(O)/C=C(C)/C=C/C=C/C(=O)N1CCCC1=O (stereo unspecified)
inactive: Potency [1] | Potency [2] | Potency [3] | Potency [4]

CCCCCC[C@@H](CCC)C(=O)O
inactive: Potency [1] | Potency [2] | Potency [3] | Potency [4]

COC(=O)c1cccnc1
inactive: Potency [1] | Potency [2] | Potency [3] | Potency [4]

CN=C(NC#N)NCCSCc1nc[nH]c1C
inactive: Potency [1] | Potency [2] | Potency [3] | Potency [4]

CC1(C)O[C@@H]2C[C@H]3[C@@H]4C[C@H](F)C5=CC(=O)C=C[C@]5(C)[C@@]4(F)[C@@H](O)C[C@]3(C)[C@]2(C(=O)CO)O1
inactive: Potency [1] | Potency [2] | Potency [3] | Potency [4]

CC(C(=O)O)c1ccc2c(c1)[nH]c1ccc(Cl)cc12 (stereo unspecified)
inactive: Potency [1] | Potency [2] | Potency [3] | Potency [4]

— PubChem BioAssay (NCATS)
